Measured values: PubChem BioAssay (Tox21)
Inconclusive results are not listed. Activity calls are given as the source filed them. Unless noted, calls follow the shape of the full dose curve.

Assays:
[1] = Nuclear factor erythroid 2-related factor 2/antioxidant responsive element (Nrf2/ARE) small molecule agonists: qHTS cell viability counter screen in human keratinocytes (AID 1919968; active = well fitted curve in the direction sought with a large enough effect in the repeat runs; an effect the other way counts as inactive or inconclusive; also: nearly all actives have a fitted effect of over 55% in size; also: potency is read from the fitted curve at half-maximal effect)
Procedure, shortened: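 HaCaT ARE reporter line, 1,500 cells/well; 5 h settle, 37 C/5% CO2; cpd in DMSO pinned; 23 h exposure; CellTiter-Fluor, 1 h; fluorescence.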

[2] = target: Gonadotropin-releasing hormone receptor (Homo sapiens) (UniProt P30968); experiment: Human gonadotropin-releasing hormone receptor (GnRHR) small molecule agonists, calcium flux assay in GnRHR-HEK293 cells (AID 1920063); also: nearly all actives have a fitted effect of over 35% in size
Sequence of Gonadotropin-releasing hormone receptor (Homo sapiens) (P30968 whole entry, looked up): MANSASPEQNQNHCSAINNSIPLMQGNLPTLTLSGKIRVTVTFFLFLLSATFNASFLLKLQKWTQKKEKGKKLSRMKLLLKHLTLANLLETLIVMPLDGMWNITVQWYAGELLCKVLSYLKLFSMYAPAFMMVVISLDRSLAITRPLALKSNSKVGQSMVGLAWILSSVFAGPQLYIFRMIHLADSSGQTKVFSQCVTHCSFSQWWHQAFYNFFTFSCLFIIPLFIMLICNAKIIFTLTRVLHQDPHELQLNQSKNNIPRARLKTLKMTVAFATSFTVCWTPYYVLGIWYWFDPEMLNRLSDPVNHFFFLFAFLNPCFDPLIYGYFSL
Procedure, shortened: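 GnRHR-HEK293, 1500 cells/well, 18 h 37 C/5% CO2; Ca dye 1 h 37 C; cpd pinned (DMSO), agonist mode; kinetic FL 480/540, 3 min, 1 s reads; 15 conc, n=3.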

[3] = target: KiSS-1 receptor (Homo sapiens) (UniProt Q969F8); experiment: Human kisspeptin (KISS1R) small molecule agonists, calcium flux assay in KISS1R-HEK293 cells (AID 1920064; active = well fitted curve in the direction sought with a large enough effect in the repeat runs; an effect the other way counts as inactive or inconclusive)
Sequence of KiSS-1 receptor (Homo sapiens) (Q969F8 whole entry, looked up): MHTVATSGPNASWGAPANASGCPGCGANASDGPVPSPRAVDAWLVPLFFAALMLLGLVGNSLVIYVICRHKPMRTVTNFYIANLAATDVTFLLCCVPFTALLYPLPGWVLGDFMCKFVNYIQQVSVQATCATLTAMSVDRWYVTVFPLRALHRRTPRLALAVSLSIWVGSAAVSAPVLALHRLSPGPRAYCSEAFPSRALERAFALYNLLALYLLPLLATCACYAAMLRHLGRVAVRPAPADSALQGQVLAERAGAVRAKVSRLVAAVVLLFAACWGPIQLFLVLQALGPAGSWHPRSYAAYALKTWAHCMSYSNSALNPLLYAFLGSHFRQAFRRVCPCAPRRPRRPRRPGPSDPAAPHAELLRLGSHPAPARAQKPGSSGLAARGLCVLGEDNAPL
Procedure, shortened: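 Stable human KISS1R HEK293 line; 18 h plating, 37 C/5% CO2; calcium dye 1 h 37 C; compound pin transfer; kinetic fluorescence Ex/Em 480/540, 3 min.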

[4] = G protein-coupled receptor (GPCR) small molecule agonists, calcium flux assay: HEK293 wild type cell line counter screen (AID 1920065)
Procedure, shortened: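 Kinetic fluorescence at Ex/Em 480/540, recorded every second over 3 min, served as the read-out after compound addition. Each compound was tested at 15 concentrations in triplicate on cells pre-loaded with calcium dye for 1 h.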

[5] = p53 small molecule agonists, cell-based qHTS assay with human liver microsomes (AID 1963577);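 also: p53 response element beta-lactamase reporter cells with liver microsomes plus NADPH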
Procedure, shortened: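 Reporter activation was measured by LiveBLAzer fluorescence intensity in p53RE-bla cells, which had been exposed to compounds for 16 h at 37 C alongside 0.5 mg/mL human liver microsomes and 0.5 mg/mL NADPH (final concentrations).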

[6] = p53 small molecule agonists, cell-based qHTS assay with rat liver microsomes (AID 1963578)
Procedure, shortened: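 Compound in DMSO added to p53RE-bla cells 5 h post-plating; rat microsomes/NADPH 0.5 mg/mL final; 16 h, 37 C; LiveBLAzer 2 h RT.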

[7] = p53 small molecule agonists, cell-based qHTS assay with human liver microsomes: qHTS cell viability counter screen (AID 1963579); also: nearly all actives have a fitted effect of over 45% in size
Procedure, shortened: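 HLM-supplemented (0.5 mg/mL final) and NADPH-supplemented (0.5 mg/mL final) p53RE-bla cultures, 4,000 cells per well, were dosed with compounds in DMSO for 16 h at 37 C; luminescent ATP detection (CellTiter-Glo, 30 min, room temperature) quantified surviving cells.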

[8] = p53 small molecule agonists, cell-based qHTS assay with rat liver microsomes: qHTS cell viability counter screen (AID 1963580); also: nearly all actives have a fitted effect of over 45% in size
Procedure, shortened: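 HCT-116 p53RE-bla, 4,000 cells/well, 5 h pre-incubation; cpd + rat liver microsomes 0.5 mg/mL + NADPH 0.5 mg/mL (final); 16 h, 37 C; CellTiter-Glo, 30 min RT; luminescence.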

[9] = p53 small molecule agonists, cell-based qHTS assay: qHTS cell viability counter screen (AID 1963581); also: nearly all actives have a fitted effect of over 45% in size
Procedure, shortened: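 HCT-116 p53RE-bla cells, 4,000/well, plated 5 h before compound pin transfer; 16 h at 37 C; bla substrate 2 h RT; then CellTiter-Glo, 30 min RT, luminescence.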

[10] = p53 small molecule agonists, cell-based qHTS assay (AID 1963582; active = well fitted activation curve with a large enough effect in the signal ratio in the repeat runs, not every such curve was filed as active; the % refers to the signal ratio)
Procedure, shortened: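 Reporter line: p53RE-bla. Pre-incubation 5 h, 37 C, 5% CO2; compound (DMSO, pin tool) 16 h, 37 C; B/G FRET substrate 2 h RT; fluorescence intensity read.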

[11] = target: 5-hydroxytryptamine receptor 2A (Homo sapiens) (UniProt P28223); experiment: 5-hydroxytryptamine receptor 2A (HTR2A) small molecule antagonists, cell-based qHTS assay (AID 1963586); also: nearly all actives have a fitted effect of over 45% in size
Sequence of 5-hydroxytryptamine receptor 2A (Homo sapiens) (P28223 whole entry, looked up): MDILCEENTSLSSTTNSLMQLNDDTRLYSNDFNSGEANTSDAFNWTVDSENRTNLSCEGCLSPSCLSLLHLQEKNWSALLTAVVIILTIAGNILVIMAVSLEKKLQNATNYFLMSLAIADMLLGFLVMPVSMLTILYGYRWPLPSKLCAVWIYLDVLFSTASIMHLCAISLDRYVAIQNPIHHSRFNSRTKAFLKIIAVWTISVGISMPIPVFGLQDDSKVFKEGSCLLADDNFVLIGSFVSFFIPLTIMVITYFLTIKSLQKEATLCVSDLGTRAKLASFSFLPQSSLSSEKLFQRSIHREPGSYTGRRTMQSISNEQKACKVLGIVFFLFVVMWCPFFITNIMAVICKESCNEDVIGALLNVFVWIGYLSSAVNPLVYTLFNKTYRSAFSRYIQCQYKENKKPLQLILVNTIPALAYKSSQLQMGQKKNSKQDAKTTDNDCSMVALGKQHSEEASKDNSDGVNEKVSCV
Procedure, shortened: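 Antagonist-mode intracellular calcium assay: DOI (4 nM) added after 5 min compound pre-incubation at room temperature to dye-loaded HTR2A-CHO cells. Fluorescence followed for 3 min, sampled every second.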

[12] = target: 5-hydroxytryptamine receptor 2A (Homo sapiens) (UniProt P28223); experiment: 5-hydroxytryptamine receptor 2A (HTR2A) small molecule agonists, cell-based qHTS assay (AID 1963587); also: nearly all actives have a fitted effect of over 30% in size
Procedure, shortened: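 Kinetic calcium-flux fluorescence (2 min, 1 sec intervals) after compound addition in agonist mode. HTR2A-CHO cells were cultured 18 h, then dye-loaded 1 h at 37 C.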

[13] = target: Muscarinic acetylcholine receptor M1 (Homo sapiens) (UniProt P11229); experiment: Cholinergic receptor muscarinic 1 (CHRM1) small molecule antagonists, cell-based qHTS assay (AID 1963588); also: nearly all actives have a fitted effect of over 40% in size
Sequence of Muscarinic acetylcholine receptor M1 (Homo sapiens) (P11229 whole entry, looked up): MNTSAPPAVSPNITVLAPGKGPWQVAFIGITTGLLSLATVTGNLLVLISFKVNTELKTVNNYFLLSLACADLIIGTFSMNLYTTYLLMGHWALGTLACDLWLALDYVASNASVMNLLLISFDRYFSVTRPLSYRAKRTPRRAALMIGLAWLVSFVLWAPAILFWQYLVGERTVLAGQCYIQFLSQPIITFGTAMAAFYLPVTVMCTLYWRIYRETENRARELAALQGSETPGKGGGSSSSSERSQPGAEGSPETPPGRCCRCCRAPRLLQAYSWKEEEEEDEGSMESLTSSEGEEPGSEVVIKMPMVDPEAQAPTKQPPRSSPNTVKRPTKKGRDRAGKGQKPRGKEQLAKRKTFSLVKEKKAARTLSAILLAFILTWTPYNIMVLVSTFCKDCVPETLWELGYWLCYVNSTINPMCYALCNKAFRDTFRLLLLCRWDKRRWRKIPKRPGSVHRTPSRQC
Procedure, shortened: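 CHRM1-CHO calcium-flux assay, antagonist mode. Cells were seeded 18 h, dye-loaded 1 h at 37 C and given compound for 5 min at RT, then acetylcholine was added at 50nM. FDSS fluorescence was read 3 min; 15 concentrations, three runs.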

[14] = target: Muscarinic acetylcholine receptor M1 (Homo sapiens) (UniProt P11229); experiment: Cholinergic receptor muscarinic 1 (CHRM1) small molecule agonists, cell-based qHTS assay (AID 1963589); also: nearly all actives have a fitted effect of over 35% in size
Procedure, shortened: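 Human M1 in stable CHO line; 18 h plating, 1 h dye load 37 C; cpd added (agonist mode); Ca2+ fluorescence kinetic read, 1 s intervals; 15 conc, 3 runs.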

[15] = cAMP Responsive Elements (CRE) small molecule agonists, cell-based qHTS assay (AID 1963590)
Procedure, shortened: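 HEK 293T CRE-bla, 2,000 cells/well, 18 h preincubation 37 C/5% CO2; cpds (DMSO) pinned, 3 h; LiveBLAzer B/G FRET substrate, 2 h RT.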

[16] = cAMP Responsive Elements (CRE) small molecule antagonists, cell-based qHTS assay (AID 1963591; active = well fitted inhibition curve with a large enough effect in the signal ratio in the repeat runs, not every such curve was filed as active; the % refers to the signal ratio)
Procedure, shortened: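 Beta-lactamase reporter read by FRET substrate (LiveBLAzer B/G) after 2 h at room temperature. CRE-bla HEK293T cells had received compound plus 0.25 uM (final) NKH477 for 3 h at 37 °C.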

[17] = target: Beta-2 adrenergic receptor (Homo sapiens) (UniProt P07550); experiment: Adrenergic beta2 receptor (ADRB2) small molecule antagonists, cell-based qHTS assay (AID 1963592); also: series mostly up to about 92 µM; nearly all actives have a fitted effect of over 50% in size
Sequence of Beta-2 adrenergic receptor (Homo sapiens) (P07550 whole entry, looked up): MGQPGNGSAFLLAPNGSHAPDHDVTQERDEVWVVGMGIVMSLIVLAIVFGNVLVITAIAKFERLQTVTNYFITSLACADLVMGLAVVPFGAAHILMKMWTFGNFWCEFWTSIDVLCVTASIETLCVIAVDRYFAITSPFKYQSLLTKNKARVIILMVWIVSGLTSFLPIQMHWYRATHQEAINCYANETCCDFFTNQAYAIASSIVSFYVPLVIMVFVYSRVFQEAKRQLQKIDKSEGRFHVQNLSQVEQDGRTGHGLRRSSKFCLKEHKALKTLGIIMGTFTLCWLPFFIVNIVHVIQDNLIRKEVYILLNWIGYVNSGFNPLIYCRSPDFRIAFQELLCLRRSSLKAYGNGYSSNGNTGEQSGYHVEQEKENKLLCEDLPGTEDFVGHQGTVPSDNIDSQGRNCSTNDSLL
Procedure, shortened: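 Cells (CHO, stable ADRB2 overexpression) incubated 18-20hr at 37C; compounds added from DMSO; agonist mix (1nM isoproterenol, 100uM IBMX, 25uM Ro-20-1724) added; 0.5hr RT; d2-cAMP and anti-cAMP-cryptate added; 1hr RT; 665/615 nm read.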

[18] = target: Beta-2 adrenergic receptor (Homo sapiens) (UniProt P07550); experiment: Adrenergic beta2 receptor (ADRB2) small molecule agonists, cell-based qHTS assay (AID 1963593);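 also: CHO cells stably overexpressing human ADRB2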
Procedure, shortened: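 CHO cells stably over-expressing ADRB2 were plated overnight at 37C, then dosed with compounds plus a stimulation mix containing 100uM IBMX and 25uM Ro-20-1724 for 0.5hr at room temperature. cAMP was measured by HTRF competition, 1hr.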

[19] = target: D(2) dopamine receptor (Homo sapiens) (UniProt P14416); experiment: Dopamine D2 receptor (DRD2) small molecule agonists, cell-based qHTS assay (AID 1963594); also: nearly all actives have a fitted effect of over 35% in size
Sequence of D(2) dopamine receptor (Homo sapiens) (P14416 whole entry, looked up): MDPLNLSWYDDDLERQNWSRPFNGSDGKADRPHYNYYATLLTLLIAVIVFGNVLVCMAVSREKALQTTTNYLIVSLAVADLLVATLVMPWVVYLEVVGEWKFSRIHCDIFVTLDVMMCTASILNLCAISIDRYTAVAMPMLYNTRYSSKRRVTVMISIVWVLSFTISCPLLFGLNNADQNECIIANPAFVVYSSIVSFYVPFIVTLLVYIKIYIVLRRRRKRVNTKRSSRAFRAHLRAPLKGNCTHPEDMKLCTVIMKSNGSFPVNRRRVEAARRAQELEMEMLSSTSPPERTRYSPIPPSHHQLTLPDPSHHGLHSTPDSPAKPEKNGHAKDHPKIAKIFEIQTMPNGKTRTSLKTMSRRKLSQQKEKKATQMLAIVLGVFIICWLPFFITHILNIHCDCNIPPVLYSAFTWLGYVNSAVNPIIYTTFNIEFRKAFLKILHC
Procedure, shortened: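 cAMP accumulation in DRD2-HEK293 cells measured by HTRF after 1 h detection; compounds added 10 min before NKH477 (200nM […]) forskolin-analogue stimulation, 30 min at room temperature, with Ro20-1724 present at 0.1 mM final.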

[20] = target: D(2) dopamine receptor (Homo sapiens) (UniProt P14416); experiment: Dopamine D2 receptor (DRD2) small molecule antagonists, cell-based qHTS assay (AID 1963595; active = well fitted inhibition curve with a large enough effect in the signal ratio in the repeat runs, with a control signal flat; the % refers to the signal ratio)
Procedure, shortened: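 HEK293 cells stably expressing DRD2 were preincubated with 0.1 mM Ro20-1724, then with compound for 10 min at room temperature. Cells were stimulated with 200 nM NKH477 plus 12 nM quinpirole for 30 min, and cAMP was read by HTRF.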

Measured: Potency

C=CC1CC=CCC1 (stereo unspecified)
inactive: [1] | [2] | [3] | [4] | [5] | [6] | [7] | [8] | [9] | [10] | [11] | [12] | [13] | [14] | [15] | [16] | [17] | [18] | [19] | [20]

CNc1cnn(-c2cccc(C(F)(F)F)c2)c(=O)c1Cl
inactive: [1] | [2] | [3] | [4] | [5] | [6] | [7] | [8] | [9] | [10] | [11] | [12] | [13] | [14] | [15] | [16] | [17] | [18] | [19] | [20]

CC(C)(c1ccc(OCC2CO2)cc1)c1ccc(OCC2CO2)cc1 (stereo unspecified)
active: [1] 49.2 µM
inactive: [2] | [3] | [4] | [5] | [6] | [7] | [8] | [9] | [11] | [12] | [13] | [14] | [15] | [17] | [19] | [20]

Cc1cccc(N=Nc2ccc(N(C)C)cc2)c1
inactive: [1] | [2] | [3] | [4] | [5] | [6] | [7] | [8] | [9] | [10] | [11] | [14] | [15] | [16] | [17] | [18] | [19] | [20]

S=C=S
inactive: [1] | [2] | [3] | [4] | [5] | [6] | [7] | [8] | [9] | [10] | [11] | [12] | [14] | [15] | [16] | [17] | [19] | [20]

CCC(C)C(C)(COC(N)=O)COC(N)=O (stereo unspecified)
inactive: [1] | [2] | [3] | [4] | [5] | [6] | [7] | [8] | [9] | [10] | [11] | [12] | [13] | [14] | [15] | [16] | [17] | [20]

CC(NC(C)(C)C)C(=O)c1cccc(Cl)c1 (stereo unspecified)
inactive: [1] | [2] | [3] | [4] | [5] | [6] | [7] | [8] | [9] | [10] | [15] | [16] | [17] | [19] | [20]
